The text below walks through data of PubChem BioAssay (Tox21).

Inconclusive results are not listed. Where a call stands in place of a potency, no number is given. Active and inactive are the calls of the source. Calls come from the whole dose curve; as a rule, active = well fitted activation curve with a large enough effect in the repeat runs; inconclusive = weak or mixed curves; inactive = flat fitted curve, though single readings scatter.

This assay can be described thus: A CellTox Green Cytotoxicity Assay to monitor cytotoxicity in HEK293 cells - 16 hour (AID 1224888). Note: nearly all actives have a fitted effect of over 35% in size. As to conditions: CellTox Green fluorescence; series mostly up to 76.8 µM. The text has this:
National Center for Advancing Translational Sciences [NCATS]
NIH Chemical Genomics Center [NCGC]
U.S. Environmental Protection Agency [EPA]
National Institutes of Environmental Health Sciences [NIEHS]
National Toxicology Program [NTP]
Cell-based models are critical for drug discovery. Determining the natural cytotoxic effects resulting from test compounds is an essential research activity. A CellTox Green Cytotoxicity Assay to monitor cytotoxicity in real time of continues cell culture during 40 hours of the compound treatment was used to screen Tox21 10K library compounds in Hek293 cells. CellTox Green Cytotoxicity Assay is a nonlytic, homogeneous, biofluorescent method to measure cytotoxicity in cell culture after experimental manipulation. The assay system uses a proprietary asymmetric cyanine dye that is excluded from viable cells but preferentially stains the dead cell's DNA. […] Viable cells produce no appreciable increases in fluorescence. Therefore, the fluorescence signal produced by the binding interaction with dead cell DNA is proportional to cytotoxicity.
The mixture of Hek293 cell suspension and reagents were dispensed at 600cells/6 ul/well in 1536-well tissue culture treated black solid bottom plates using a Multidrop dispenser. After the assay plates were incubated at a 37 C/5% CO2 incubator for 5 hours, 23 nL of compounds dissolved in DMSO, positive and negative controls was transferred to the assay plate by a pintool work station. The plates were incubated at 37 C for 40 hours. The fluorescence intensity were measured at 0h, 8h, 16h, 24h, 32h and 40h time points using ViewLux plate reader during compound treatment.
As for `C=CC=O`, the Potency entry is “inactive”. With `O=C(Cl)OCc1ccccc1`, the Potency entry is “inactive”.

In the case of `CCC(C)C(C)(COC(N)=O)COC(N)=O` (stereo not given), the Potency result was “inactive”. `CN(CCO)CCO`: the Potency result is “inactive”. Take `Clc1cc2c(cc1Cl)Oc1cc(Cl)c(Cl)cc1O2`: the activity change is -25.8% [at 0.29 µM, hits give high values] (inactive).

In the case of `O=C(Cl)C(Cl)Cl`, the Potency entry is “inactive”. On to `N#CN=C1SCCN1Cc1ccc(Cl)nc1`, for which the Potency result is “inactive”.

Regarding `Cc1ccc(Cl)c(O)c1`, the Potency result is “inactive”. Still for that read-out and setting: the value for `C/C(=N\NC(=O)Nc1cc(F)cc(F)c1)c1ncccc1C(=O)O` was “inactive”.

Regarding `CC1NCCOC1c1ccccc1` (stereo not given), the Potency result was “inactive”. For `C[C@H]1CCCC(=O)CCC/C=C/c2cc(O)cc(O)c2C(=O)O1`, the Potency entry was “inactive”.

Consider `CCOC1Oc2ccc(OS(C)(=O)=O)cc2C1(C)C` (stereo not given), for which the Potency entry was “inactive”. As for `CC#Cc1cc(C)nc(Nc2ccccc2)n1`, the Potency entry was “inactive”. The same measure, in the same setting: the value for `O=C(O)CBr` was “inactive”; that for `ClCCCCCCCl` was “inactive”. The same measure, in the same setting: the value for `CN1C(=O)COc2c(C(=O)NC3CN4CCC3CC4)cc(Cl)cc21` (stereo not given) was “inactive”; that for `C=C(Cl)CCl` was “inactive”; that for `N[C@@H]1C[C@H]1c1ccccc1` was “inactive”. In the case of `CC(Cc1ccccc1)NCCCCl` (stereo not given), the Potency result is “inactive”. As to `Oc1ccc2c3c1O[C@H]1[C@@H](O)C=C[C@H]4[C@@H](C2)NCC[C@@]341`, the Potency result is “inactive”. Consider `Cn1c(N)nc2c3cccnc3ccc21`, for which the Potency result was “inactive”.

For `NNCc1ccccc1`, the Potency entry is “inactive”. Same read-out and setting: the entry for `CCCC[N+](=O)[O-]` is “inactive”. The same measure, in the same setting: the value for `CCC(=O)OC1(c2ccccc2)CCN(C)CC1` was “inactive”. Still for that read-out and setting: the value for `O=C(Cl)/C=C/C(=O)Cl` was “inactive”; that for `CC(C)(O)C(Cl)(Cl)Cl` was “inactive”; that for `CCNc1nc(NCC)nc(SC)n1` was “inactive”. As to `O=[N+]([O-])c1cccc(CCl)c1`, the Potency result is “inactive”. On to `O=C1CCCCC1Cl` (stereo not given), for which the Potency result is “inactive”.

`CCOC(=O)c1ncn2c1CN(C)C(=O)c1c(I)cccc1-2`: the Potency result is “inactive”. Same read-out and setting: the entry for `O=C(O)C(Cl)Br` (stereo not given) is “inactive”; for `ClC(Cl)(Cl)Cl` it is “inactive”.

For the molecule `CCOc1cc(OP(=S)(OC)OC)nc(CC)n1`, the Potency result is “inactive”. The same measure, in the same setting: the entry for `O=C(Cl)CCl` is “inactive”. The same measure, in the same setting: the entry for `CC1N=C(N)OC1c1ccccc1` (stereo not given) is “inactive”; for `CCC(C(N)=O)N1CCCC1=O` (stereo not given) it is “inactive”; for `CON(C)C(=O)Nc1ccc(Br)c(Cl)c1` it is “inactive”. With `OCC(Cl)CCl` (stereo not given), the Potency result was “inactive”. On the same count and under the same terms, the value for `c1ccc2c(c1)CCNC2` was “inactive”; that for `O=c1[nH]c2ccccc2n1C1CCNCC1` was “inactive”.
